Of roughly 7,900 targets only a part is listed; those with a hit were picked by preference. About 0.6% of all pairs of compound and target were hits.
Legend:
Assay in all cases: log2 fold change, soluble protein after heating vs DMSO (PISA); higher = thermal stabilisation; K562 cells, 10 uM, 30 min; active = over 0.2 and 3.5 SD of the protein, either way, in both replicates (recomputed)
[1] = compound: CS(=O)(=O)c1ccc(-c2cnc(N)c(C(=O)Nc3ccccc3)n2)cc1
In short: (§1)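 K562 cells at 2×10^6 cells/mL were exposed to 10 μM compound for 30 min, then aliquots were heated for 3 min across 48°C-58°C, pooled, and extracted in PBS containing 0.5% NP-40 at 4°C. The supernatant after 21,000xg for 90 min was taken as soluble protein and measured by TMTpro 16plex LC-MS/MS with channel sums equalised. Thermal stability is reported relative to control samples, with values from duplicates. Fold changes are given on a log2 scale.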

[2] = compound: C[C@@H](Oc1cc(-c2cnn(C3CCNCC3)c2)cnc1N)c1c(Cl)ccc(F)c1Cl [crizotinib]
In short: as §1

[3] = compound: C[C@@H]1COCCN1C2=NC(=NC(=C2)C3(CC3)S(=O)(=O)C)C4=C5C=CNC5=CC=C4
In short: as §1

[4] = compound: C[C@H](C1=CC=C(C=C1)C(=O)NC2=C3C=CNC3=NC=C2)N
In short: as §1

[5] = compound: C[C@H](Nc1ncnc2nc[nH]c12)c1cc2cccc(Cl)c2c(=O)n1-c1ccccc1 [duvelisib]
In short: as §1

[6] = compound: Cc1cc(Nc2cc(CN3CCOCC3)c3nc(C)c(Cc4ccc(Cl)cc4F)n3n2)n[nH]1 [gandotinib]
In short: as §1

[7] = compound: Cc1cc(Nc2cc(N3CCN(C)CC3)nc(Sc3ccc(NC(=O)C4CC4)cc3)n2)n[nH]1 [tozasertib]
In short: as §1

[8] = compound: Cc1cc(SCc2sc(-c3ccc(C(F)(F)F)cc3)nc2C)ccc1OCC(=O)O
In short: as §1

[9] = compound: Cc1ccc(-n2nc(C(C)(C)C)cc2NC(=O)Nc2ccc(OCCN3CCOCC3)c3ccccc23)cc1 [doramapimod]
In short: as §1

[10] = compound: Cc1ccc(C(=O)N(CCCN)[C@@H](c2nc3cc(Cl)ccc3c(=O)n2Cc2ccccc2)C(C)C)cc1 [ispinesib]
In short: as §1

[11] = compound: Cc1ccc(NC(=O)c2ccc(CN3CC[C@H](N(C)C)C3)c(C(F)(F)F)c2)cc1Nc1nccc(-c2cncnc2)n1 [bafetinib]
In short: as §1

[12] = compound: Cc1cccc(CC(=O)N2CCc3c2ccc(-c2cn(C)c4ncnc(N)c24)c3F)n1
In short: as §1

[13] = compound: Cc1cn(-c2cc(NC(=O)c3ccc(C)c(Nc4nccc(-c5cccnc5)n4)c3)cc(C(F)(F)F)c2)cn1 [nilotinib]
In short: as §1

[14] = compound: Cc1nc(Nc2n[nH]c3c2CN(C(=O)N[C@H](CN(C)C)c2ccccc2)C3(C)C)c2sccc2n1
In short: as §1

[15] = compound: Cc1nc(Nc2ncc(C(=O)Nc3c(C)cccc3Cl)s2)cc(N2CCN(CCO)CC2)n1 [dasatinib]
In short: as §1

[16] = compound: Cc1ncc(-c2ccnc(Nc3ccc(S(C)(=O)=O)cc3)n2)n1C(C)C
In short: as §1

[17] = compound: Cn1cc(-c2ccc3c(c2)CCN3C(=O)Cc2cccc(C(F)(F)F)c2)c2c(N)ncnc21
In short: as §1

[18] = compound: Cn1cc(-c2ccc3nnc(C(F)(F)c4ccc5ncccc5c4)n3n2)cn1
In short: as §1

[19] = compound: Cn1cncc1[C@@](N)(c1ccc(Cl)cc1)c1ccc2c(c1)c(-c1cccc(Cl)c1)cc(=O)n2C [tipifarnib]
In short: as §1

[20] = compound: FC(F)(F)c1ccc(/C=C/c2nc(COc3ccc(CCCCn4ccnn4)cc3)co2)cc1 [mubritinib]
In short: as §1

Measured: log2 fold change

TNFAIP8 isoform 4 (UniProt O95379)
inactive: [1] 0.005 | [2] 0 | [3] 0.122 | [4] -0.099 | [5] 0.019 | [6] -0.073 | [7] -0.076 | [8] -0.046 | [9] -0.016 | [10] -0.046 | [11] -0.079 | [12] 0.014 | [13] -0.045 | [14] -0.095 | [15] -0.109 | [16] 0.007 | [17] 0.047 | [18] 0.005 | [19] -0.023 | [20] 0.031

WDR41 (UniProt Q9HAD4)
Sequence of UniProt Q9HAD4 (Q9HAD4 whole entry, looked up): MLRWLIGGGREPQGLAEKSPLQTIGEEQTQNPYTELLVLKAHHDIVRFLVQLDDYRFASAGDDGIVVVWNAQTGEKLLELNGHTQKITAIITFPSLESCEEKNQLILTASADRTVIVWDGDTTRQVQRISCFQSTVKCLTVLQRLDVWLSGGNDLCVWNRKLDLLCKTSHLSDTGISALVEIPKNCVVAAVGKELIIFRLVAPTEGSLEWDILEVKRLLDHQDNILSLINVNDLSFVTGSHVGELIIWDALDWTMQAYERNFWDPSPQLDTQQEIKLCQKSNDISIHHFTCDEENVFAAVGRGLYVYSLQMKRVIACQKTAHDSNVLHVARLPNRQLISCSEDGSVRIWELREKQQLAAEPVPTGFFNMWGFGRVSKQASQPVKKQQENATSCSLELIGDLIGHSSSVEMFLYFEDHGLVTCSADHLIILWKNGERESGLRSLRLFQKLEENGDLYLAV
inactive: [1] 0.01 | [2] -0.093 | [3] -0.064 | [4] -0.064 | [5] 0.013 | [6] -0.035 | [7] -0.002 | [8] -0.02 | [9] -0.042 | [10] -0.172 | [11] -0.139 | [12] 0.169 | [13] 0 | [14] -0.076 | [15] -0.082 | [16] -0.017 | [17] 0.012 | [18] -0.003 | [19] 0.023 | [20] 0.071

TMEM70 (UniProt Q9BUB7)
Sequence of UniProt Q9BUB7 (Q9BUB7 whole entry, looked up): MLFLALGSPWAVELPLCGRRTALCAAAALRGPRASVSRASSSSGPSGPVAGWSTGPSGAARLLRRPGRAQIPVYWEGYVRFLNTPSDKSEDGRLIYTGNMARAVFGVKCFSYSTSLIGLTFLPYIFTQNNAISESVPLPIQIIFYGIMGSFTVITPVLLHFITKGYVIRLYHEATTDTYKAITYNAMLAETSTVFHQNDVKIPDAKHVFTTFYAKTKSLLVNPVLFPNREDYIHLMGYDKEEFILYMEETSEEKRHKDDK
inactive: [1] 0.025 | [2] -0.096 | [3] 0.035 | [4] 0.002 | [5] -0.016 | [6] -0.08 | [7] -0.016 | [8] 0.087 | [9] -0.017 | [10] -0.243 | [11] -0.141 | [12] 0.026 | [13] 0.028 | [14] -0.003 | [15] -0.094 | [16] 0.018 | [17] 0.06 | [18] 0.023 | [19] -0.02 | [20] 0.017

WDHD1 (UniProt O75717)
Sequence of UniProt O75717 (O75717 whole entry, looked up): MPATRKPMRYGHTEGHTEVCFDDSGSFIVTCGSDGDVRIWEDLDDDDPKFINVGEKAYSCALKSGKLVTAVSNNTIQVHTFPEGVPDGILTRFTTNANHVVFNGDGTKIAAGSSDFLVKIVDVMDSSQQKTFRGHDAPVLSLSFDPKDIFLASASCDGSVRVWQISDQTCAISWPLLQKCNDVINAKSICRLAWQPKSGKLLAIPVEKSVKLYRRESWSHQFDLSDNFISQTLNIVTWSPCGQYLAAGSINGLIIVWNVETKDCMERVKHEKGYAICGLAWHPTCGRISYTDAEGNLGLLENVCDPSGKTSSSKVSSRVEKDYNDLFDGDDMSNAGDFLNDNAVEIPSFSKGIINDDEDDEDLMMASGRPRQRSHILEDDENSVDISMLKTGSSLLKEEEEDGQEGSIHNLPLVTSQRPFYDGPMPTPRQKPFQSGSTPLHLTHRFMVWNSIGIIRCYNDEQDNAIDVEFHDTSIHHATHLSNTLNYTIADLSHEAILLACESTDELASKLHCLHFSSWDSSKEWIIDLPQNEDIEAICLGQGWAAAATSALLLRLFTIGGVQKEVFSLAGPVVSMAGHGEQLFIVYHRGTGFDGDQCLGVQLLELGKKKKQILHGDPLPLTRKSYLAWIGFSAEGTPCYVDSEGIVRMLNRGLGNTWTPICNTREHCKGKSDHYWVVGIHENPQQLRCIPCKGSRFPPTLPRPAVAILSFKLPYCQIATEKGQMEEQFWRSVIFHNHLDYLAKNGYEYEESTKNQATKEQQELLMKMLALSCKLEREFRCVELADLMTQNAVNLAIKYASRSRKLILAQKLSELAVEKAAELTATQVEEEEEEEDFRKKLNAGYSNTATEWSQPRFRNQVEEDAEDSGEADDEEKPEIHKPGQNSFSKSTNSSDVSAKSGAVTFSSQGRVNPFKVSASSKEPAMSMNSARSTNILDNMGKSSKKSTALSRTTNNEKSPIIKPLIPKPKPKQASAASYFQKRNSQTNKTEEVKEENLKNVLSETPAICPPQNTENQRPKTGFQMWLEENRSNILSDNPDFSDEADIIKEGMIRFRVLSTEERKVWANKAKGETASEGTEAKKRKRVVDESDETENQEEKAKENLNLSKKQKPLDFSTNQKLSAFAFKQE
inactive: [1] 0.038 | [2] 0.021 | [3] 0.098 | [4] -0.025 | [5] 0.109 | [6] -0.029 | [7] 0.09 | [8] 0.109 | [9] -0.093 | [10] 0.042 | [11] -0.009 | [12] 0.008 | [13] -0.005 | [14] -0.12 | [15] -0.076 | [16] -0.021 | [17] 0.03 | [18] 0.022 | [19] -0.041 | [20] 0.067

TMTC3 (UniProt Q6ZXV5)
inactive: [1] 0.054 | [2] -0.088 | [3] -0.052 | [4] 0.072 | [5] -0.017 | [6] -0.039 | [7] -0.012 | [8] 0.038 | [9] 0.018 | [10] -0.188 | [11] -0.07 | [12] -0.02 | [13] -0.036 | [14] 0 | [15] -0.055 | [16] 0.015 | [17] -0.051 | [18] 0.061 | [19] -0.018 | [20] 0.011

VPS37A (UniProt Q8NEZ2)
Sequence of UniProt Q8NEZ2 (Q8NEZ2 whole entry, looked up): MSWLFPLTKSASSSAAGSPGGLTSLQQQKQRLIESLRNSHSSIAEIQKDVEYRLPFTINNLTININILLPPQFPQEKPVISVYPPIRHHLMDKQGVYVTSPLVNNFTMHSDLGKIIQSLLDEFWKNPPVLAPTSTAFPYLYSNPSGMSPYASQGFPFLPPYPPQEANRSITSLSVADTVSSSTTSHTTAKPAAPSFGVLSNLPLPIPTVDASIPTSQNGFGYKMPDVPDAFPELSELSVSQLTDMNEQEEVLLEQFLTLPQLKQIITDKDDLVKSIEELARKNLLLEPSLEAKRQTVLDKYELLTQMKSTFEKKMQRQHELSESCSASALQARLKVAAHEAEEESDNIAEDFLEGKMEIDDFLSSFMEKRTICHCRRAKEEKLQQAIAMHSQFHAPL
inactive: [1] 0.035 | [2] -0.146 | [3] 0.092 | [4] -0.084 | [5] 0.044 | [6] -0.292 | [7] 0.057 | [8] 0.206 | [9] -0.017 | [10] 0 | [11] -0.065 | [12] -0.06 | [13] -0.134 | [14] -0.27 | [15] -0.168 | [16] -0.039 | [17] 0.048 | [18] 0.014 | [19] -0.112 | [20] -0.038

UCHL5 (UniProt Q9Y5K5)
Sequence of UniProt Q9Y5K5 (Q9Y5K5 whole entry, looked up): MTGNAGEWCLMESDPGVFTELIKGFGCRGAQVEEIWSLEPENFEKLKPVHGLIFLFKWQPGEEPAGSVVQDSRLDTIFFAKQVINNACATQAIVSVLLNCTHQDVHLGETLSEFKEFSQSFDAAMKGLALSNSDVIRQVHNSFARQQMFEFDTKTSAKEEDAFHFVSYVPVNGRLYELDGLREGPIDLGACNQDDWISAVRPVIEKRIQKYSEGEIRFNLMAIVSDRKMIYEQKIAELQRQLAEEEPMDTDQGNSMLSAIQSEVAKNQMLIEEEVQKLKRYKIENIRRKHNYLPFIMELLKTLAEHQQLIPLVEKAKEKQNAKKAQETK
inactive: [1] 0.023 | [2] -0.066 | [3] 0 | [4] -0.005 | [5] -0.006 | [6] -0.116 | [7] 0.036 | [8] 0.064 | [9] -0.015 | [10] -0.056 | [11] 0.014 | [12] 0.045 | [13] -0.06 | [14] -0.071 | [15] -0.152 | [16] 0.007 | [17] 0.012 | [18] 0 | [19] -0.093 | [20] -0.001

TUBA4A (UniProt P68366)
Sequence of UniProt P68366 (P68366 whole entry, looked up): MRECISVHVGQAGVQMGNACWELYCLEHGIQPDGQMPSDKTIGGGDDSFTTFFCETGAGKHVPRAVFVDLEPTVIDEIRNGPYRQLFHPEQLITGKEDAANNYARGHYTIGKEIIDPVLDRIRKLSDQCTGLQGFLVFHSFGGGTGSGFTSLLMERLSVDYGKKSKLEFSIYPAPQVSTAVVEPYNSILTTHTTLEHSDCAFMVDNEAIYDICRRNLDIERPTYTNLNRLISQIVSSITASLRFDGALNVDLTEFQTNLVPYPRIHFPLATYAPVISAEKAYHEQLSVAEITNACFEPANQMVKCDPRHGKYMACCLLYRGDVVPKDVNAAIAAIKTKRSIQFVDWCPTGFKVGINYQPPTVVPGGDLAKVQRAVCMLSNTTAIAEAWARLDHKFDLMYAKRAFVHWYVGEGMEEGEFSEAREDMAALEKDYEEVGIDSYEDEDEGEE
inactive: [1] 0.004 | [2] -0.11 | [3] 0.099 | [4] -0.054 | [5] 0.329 | [6] 0.014 | [7] -0.068 | [8] 0.208 | [9] 0.008 | [10] 0.009 | [11] 0.038 | [12] -0.028 | [13] -0.011 | [14] 0.008 | [15] -0.102 | [16] -0.009 | [17] 0.047 | [18] 0.051 | [19] -0.073 | [20] 0.073

UHRF1BP1L (UniProt A0JNW5)
inactive: [1] 0.001 | [2] -0.04 | [3] 0.031 | [4] -0.002 | [5] 0.091 | [6] -0.038 | [7] -0.025 | [8] -0.024 | [9] 0.046 | [10] 0.2 | [11] 0.055 | [12] -0.002 | [13] 0.105 | [14] 0.005 | [15] -0.003 | [16] -0.029 | [17] 0.036 | [18] 0.038 | [19] -0.065 | [20] 0.007

TMEM173 (UniProt Q86WV6)
inactive: [1] 0.042 | [2] 0.147 | [3] 0.041 | [4] 0.004 | [5] 0.017 | [6] -0.151 | [7] 0.01 | [8] 0.078 | [9] 0.023 | [10] 0.037 | [11] 0.007 | [12] 0.019 | [13] -0.129 | [14] -0.013 | [15] -0.156 | [16] 0.003 | [17] 0.001 | [18] -0.046 | [19] 0.021 | [20] 0.066

WDR62 isoform 4 (UniProt O43379)
inactive: [1] 0.064 | [2] -0.137 | [3] 0.07 | [4] -0.064 | [5] 0.011 | [7] -0.068 | [8] -0.016 | [9] -0.057 | [10] -0.02 | [11] -0.193 | [12] 0.016 | [13] -0.149 | [14] -0.041 | [15] -0.107 | [16] -0.083 | [17] 0.009 | [18] 0.032 | [19] 0.002 | [20] 0.024
active: [6] -0.204

TPP1 (UniProt O14773)
inactive: [1] 0.025 | [3] 0.022 | [4] -0.026 | [5] 0.056 | [6] 0.049 | [7] -0.009 | [8] -0.016 | [9] 0.008 | [10] -0.189 | [12] 0.007 | [13] 0.008 | [14] -0.031 | [15] -0.051 | [16] 0.022 | [17] -0.025 | [18] 0 | [19] 0.049 | [20] -0.001
active: [2] -0.371 | [11] -0.48

TMEM208 (UniProt Q9BTX3)
inactive: [1] -0.09 | [2] -0.119 | [3] 0.134 | [4] -0.004 | [5] -0.039 | [6] 0.086 | [7] -0.035 | [8] 0.076 | [9] 0.019 | [10] -0.243 | [11] -0.131 | [12] 0.097 | [13] -0.101 | [14] 0.092 | [15] -0.19 | [16] 0.185 | [17] -0.024 | [18] 0.01 | [19] -0.223 | [20] 0.062

UFL1 (UniProt O94874)
Sequence of UniProt O94874 (O94874 whole entry, looked up): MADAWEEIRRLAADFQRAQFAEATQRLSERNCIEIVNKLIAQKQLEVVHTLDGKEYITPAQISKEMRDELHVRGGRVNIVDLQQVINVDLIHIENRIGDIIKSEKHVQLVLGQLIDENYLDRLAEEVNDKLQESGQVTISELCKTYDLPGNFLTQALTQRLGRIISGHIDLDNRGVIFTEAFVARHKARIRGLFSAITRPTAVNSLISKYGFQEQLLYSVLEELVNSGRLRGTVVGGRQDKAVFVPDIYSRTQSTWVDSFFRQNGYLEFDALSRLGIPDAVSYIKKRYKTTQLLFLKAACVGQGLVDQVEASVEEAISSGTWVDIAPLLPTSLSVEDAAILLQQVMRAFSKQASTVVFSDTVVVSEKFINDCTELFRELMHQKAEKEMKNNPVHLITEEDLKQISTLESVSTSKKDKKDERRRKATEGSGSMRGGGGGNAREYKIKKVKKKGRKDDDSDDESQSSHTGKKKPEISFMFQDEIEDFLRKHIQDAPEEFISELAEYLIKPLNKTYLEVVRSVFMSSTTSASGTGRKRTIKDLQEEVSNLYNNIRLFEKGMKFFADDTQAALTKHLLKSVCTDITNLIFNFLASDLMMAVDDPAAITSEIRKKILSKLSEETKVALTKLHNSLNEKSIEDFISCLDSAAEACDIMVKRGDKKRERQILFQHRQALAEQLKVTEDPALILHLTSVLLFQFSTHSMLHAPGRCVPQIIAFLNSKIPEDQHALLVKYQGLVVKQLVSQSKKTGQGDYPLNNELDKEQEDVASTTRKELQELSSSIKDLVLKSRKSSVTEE
inactive: [1] 0.05 | [2] -0.053 | [3] -0.043 | [4] 0.067 | [5] 0.005 | [6] -0.069 | [7] -0.016 | [8] 0.106 | [9] -0.02 | [10] -0.025 | [11] 0.032 | [12] 0.018 | [13] -0.119 | [14] -0.009 | [15] -0.165 | [16] 0.083 | [17] -0.013 | [18] -0.007 | [19] -0.052 | [20] 0.062

WASHC5 (UniProt Q12768)
Sequence of UniProt Q12768 (Q12768 whole entry, looked up): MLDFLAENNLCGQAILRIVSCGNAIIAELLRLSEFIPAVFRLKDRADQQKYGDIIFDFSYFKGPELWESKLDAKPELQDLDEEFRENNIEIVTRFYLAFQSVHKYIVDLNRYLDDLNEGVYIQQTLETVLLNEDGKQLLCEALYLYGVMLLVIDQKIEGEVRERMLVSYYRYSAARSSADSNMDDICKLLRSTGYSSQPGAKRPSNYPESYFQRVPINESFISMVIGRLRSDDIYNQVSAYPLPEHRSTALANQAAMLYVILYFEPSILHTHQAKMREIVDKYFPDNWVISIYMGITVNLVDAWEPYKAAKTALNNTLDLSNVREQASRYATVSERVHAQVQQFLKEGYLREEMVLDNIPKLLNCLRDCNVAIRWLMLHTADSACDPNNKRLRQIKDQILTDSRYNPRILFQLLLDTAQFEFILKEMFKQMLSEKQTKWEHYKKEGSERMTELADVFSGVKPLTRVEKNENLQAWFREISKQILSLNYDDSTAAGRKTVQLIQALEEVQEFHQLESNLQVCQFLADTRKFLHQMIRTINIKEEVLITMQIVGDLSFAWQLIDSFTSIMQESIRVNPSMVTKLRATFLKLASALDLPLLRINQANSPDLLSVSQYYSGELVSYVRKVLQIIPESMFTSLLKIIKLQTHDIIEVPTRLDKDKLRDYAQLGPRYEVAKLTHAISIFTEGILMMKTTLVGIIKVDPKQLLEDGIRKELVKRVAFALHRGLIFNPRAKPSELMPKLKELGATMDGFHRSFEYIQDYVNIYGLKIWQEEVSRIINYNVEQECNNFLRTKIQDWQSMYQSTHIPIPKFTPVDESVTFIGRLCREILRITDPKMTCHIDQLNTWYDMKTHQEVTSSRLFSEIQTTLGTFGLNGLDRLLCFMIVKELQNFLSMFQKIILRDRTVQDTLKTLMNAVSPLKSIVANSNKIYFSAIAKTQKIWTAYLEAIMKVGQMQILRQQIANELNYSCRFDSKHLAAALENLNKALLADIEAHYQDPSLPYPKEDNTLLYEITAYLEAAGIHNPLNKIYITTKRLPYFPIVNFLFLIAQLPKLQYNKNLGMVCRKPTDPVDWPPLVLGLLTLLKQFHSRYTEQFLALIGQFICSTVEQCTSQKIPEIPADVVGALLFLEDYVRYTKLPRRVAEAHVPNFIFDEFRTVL
inactive: [1] -0.023 | [2] -0.133 | [3] -0.068 | [4] 0.053 | [5] -0.034 | [6] -0.002 | [7] -0.02 | [8] 0.032 | [9] 0.073 | [10] -0.093 | [11] -0.052 | [12] 0.044 | [13] -0.046 | [14] -0.001 | [15] -0.112 | [16] -0.004 | [17] 0.005 | [18] 0.086 | [19] -0.001 | [20] 0.027

USP9X (UniProt Q93008)
inactive: [1] -0.008 | [2] -0.159 | [3] -0.024 | [4] 0.033 | [5] 0.001 | [6] -0.125 | [7] 0 | [8] 0.053 | [9] 0.016 | [10] -0.058 | [11] -0.016 | [12] 0.071 | [13] -0.099 | [14] -0.056 | [15] -0.122 | [16] -0.004 | [17] -0.052 | [18] -0.021 | [19] -0.126 | [20] 0.052

Reference: the supplement of paper PMC10849652
